Results as given in PubChem BioAssay.
Active and inactive are the calls of the source. Unless noted, no rule for the calls is given here.

Legend:
[1] = compound effects on lung adenocarcinoma cell viability – A549, calcein-AM fluorescence, 48 h, basal, profiling panel (AID 1162); settings: higher = more signal; also: test concentration not given here
[2] = compound effects on differentiated 3T3-L1 adipocyte viability – cell-based, 3T3-L1 adipocytes, calcein-AM fluorescence, 48 h, basal, profiling panel (AID 1163); settings: 3T3-L1 adipocytes viability, higher = more signal; also: test concentration not given here
[3] = compound effects on hepatocellular carcinoma cell viability – HepG2, calcein-AM fluorescence, 48 h, basal, profiling panel (AID 1164); settings: higher = more signal; also: test concentration not given here
[4] = compound effects on multiple myeloma cell viability – MM1S, calcein-AM fluorescence, 48 h, basal, profiling panel (AID 1165); settings: higher = more signal;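 also: viability of MM1S multiple myeloma cells under basal unstimulated conditions; test concentration not given here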
[5] = calcein-AM signal in unstimulated myeloma cells – cell-based, calcein-AM fluorescence, 48 h, PK04 Diversity Set, profiling panel (AID 1166); settings: RPMI8226 myeloma viability, higher = more signal;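 also: cells grown under basal conditions without added stimulus; test concentration not given here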
[6] = JC-1 mitochondrial signal, unstimulated HepG2 cells – cell-based, JC-1 fluorescence, 24 h, 100 nL compound, profiling panel (AID 1167); settings: HepG2 mitochondrial potential, higher = more signal; also: test concentration not given here
[7] = JC-1 mitochondrial signal, unstimulated adipocytes – cell-based, JC-1 fluorescence, 3T3-L1 adipocytes, 24 h, 100 nL compound, profiling panel (AID 1168); settings: JC-1 mitochondrial fluorescence, higher = more signal, called active from +8 up or from −8 down; also: test concentration not given here
[8] = JC-1 mitochondrial signal, unstimulated myeloma cells – cell-based, JC-1 fluorescence, RPMI8226, 24 h, 100 nL compound, profiling panel (AID 1169); settings: JC-1 mitochondrial potential fluorescence, higher = more signal; also: test concentration not given here
[9] = JC-1 mitochondrial signal, unstimulated MM1S myeloma – cell-based, JC-1 fluorescence, 24 h, 100 nL compound, profiling panel (AID 1170); settings: MM1S mitochondrial potential, higher = more signal; also: test concentration not given here
[10] = resazurin metabolic signal in A549 cells – cell-based, resazurin fluorescence, 24 h, PK04 Diversity Set, profiling panel (AID 1171); settings: A549 viability, higher = more signal, called active from +8 up or from −8 down; also: test concentration not given here
[11] = resazurin metabolic signal in HepG2 cells – cell-based, resazurin fluorescence, 24 h, PK04 Diversity Set, profiling panel (AID 1172); settings: HepG2 viability, higher = more signal; also: test concentration not given here
[12] = budding yeast growth changes without added modifier – OD600, strain BY4716, 24 h, basal condition, primary screen (AID 1173); settings: S. cerevisiae BY4716 growth, OD600, 24 h; higher = more signal, called active from +8 up or from −8 down
[13] = viability profiling in MM1S myeloma cells – cell-based, resazurin fluorescence, basal, 24 h, PK04 Diversity Set, profiling panel (AID 1174); settings: higher = more signal, called active from +8 up or from −8 down; also: test concentration not given here
[14] = target: Dihydroorotate dehydrogenase (quinone), mitochondrial (Plasmodium falciparum (isolate 3D7)) (UniProt Q08210); experiment: inhibition of P. falciparum DHODH – biochemical, C-terminal His tag, absorbance 600 nm, primary screen (AID 1175); settings: PfDHODH enzyme, DCIP absorbance 600 nm; higher = more signal, called active from +8 up or from −8 down;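 also: recombinant parasite enzyme with a five histidine tag at its C terminus; test concentration not given here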
[15] = inhibition of PAO1 biofilm formation – strain PAO1, LB-PBS medium, absorbance 600 nm, primary screen (AID 1176); also: test concentration not given here; settings: P. aeruginosa PAO1 growth/biofilm, A600, 12 h; higher = more signal
[16] = growth modulation of vineyard yeast isolate – strain RM11-1a, OD600, basal, 24 h, primary screen (AID 1177);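 also: cultures grown under basal conditions with no added stressor; test concentration not given here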; settings: S. cerevisiae RM11-1a growth, OD600, 24 h; higher = more signal, called active from +8 up or from −8 down
[17] = growth of efflux-deficient E. coli DRC39 – strain DRC39, OD650, 24 h, E. coli filamentation inducers, primary screen (AID 1178);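 also: growth measured as culture turbidity by optical density at 650 nm; test concentration not given here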; settings: E. coli DRC39 acrAB, higher = more signal, called active from +8 up or from −8 down
[18] = growth of efflux-deficient E. coli DRC39 – strain DRC39, OD650, 48 h, E. coli filamentation inducers, primary screen (AID 1179);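 also: screen aims at cell division blockers that make cells filament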; settings: E. coli DRC39 delta-acrAB growth, higher = more signal, called active from +8 up or from −8 down
[19] = viability profiling in RPMI8226 myeloma cells – cell-based, resazurin fluorescence, basal, 24 h, PK04 Diversity Set, profiling panel (AID 1180); settings: higher = more signal;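 also: RPMI8826 multiple myeloma cell line at 5000 cells per well; test concentration not given here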
[20] = target: E3 ubiquitin-protein ligase XIAP (Homo sapiens) (UniProt P98170); experiment: small molecules binding XIAP protein – biophysical, small-molecule microarray, fluorescence 635 nm, primary screen (AID 1181); settings: higher = more signal;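 also: score merges 667 nm emission and signal to noise over triplicate slides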
E3 ubiquitin-protein ligase XIAP (Homo sapiens), sequence (P98170 whole entry, looked up): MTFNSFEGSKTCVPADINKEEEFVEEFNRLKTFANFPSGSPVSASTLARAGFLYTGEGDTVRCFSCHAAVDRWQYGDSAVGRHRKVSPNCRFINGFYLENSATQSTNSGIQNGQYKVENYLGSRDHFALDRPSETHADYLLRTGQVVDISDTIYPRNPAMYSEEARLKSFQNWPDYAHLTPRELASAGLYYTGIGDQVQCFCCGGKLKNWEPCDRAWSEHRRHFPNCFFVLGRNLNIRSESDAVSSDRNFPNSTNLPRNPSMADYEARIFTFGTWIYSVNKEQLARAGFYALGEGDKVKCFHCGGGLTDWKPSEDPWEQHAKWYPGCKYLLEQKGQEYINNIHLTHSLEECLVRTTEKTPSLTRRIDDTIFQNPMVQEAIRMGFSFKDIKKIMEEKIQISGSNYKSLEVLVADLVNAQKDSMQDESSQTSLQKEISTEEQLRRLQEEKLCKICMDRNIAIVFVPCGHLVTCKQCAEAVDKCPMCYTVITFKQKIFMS

Dihydroorotate dehydrogenase (quinone), mitochondrial (Plasmodium falciparum (isolate 3D7)), sequence (Q08210 whole entry, looked up): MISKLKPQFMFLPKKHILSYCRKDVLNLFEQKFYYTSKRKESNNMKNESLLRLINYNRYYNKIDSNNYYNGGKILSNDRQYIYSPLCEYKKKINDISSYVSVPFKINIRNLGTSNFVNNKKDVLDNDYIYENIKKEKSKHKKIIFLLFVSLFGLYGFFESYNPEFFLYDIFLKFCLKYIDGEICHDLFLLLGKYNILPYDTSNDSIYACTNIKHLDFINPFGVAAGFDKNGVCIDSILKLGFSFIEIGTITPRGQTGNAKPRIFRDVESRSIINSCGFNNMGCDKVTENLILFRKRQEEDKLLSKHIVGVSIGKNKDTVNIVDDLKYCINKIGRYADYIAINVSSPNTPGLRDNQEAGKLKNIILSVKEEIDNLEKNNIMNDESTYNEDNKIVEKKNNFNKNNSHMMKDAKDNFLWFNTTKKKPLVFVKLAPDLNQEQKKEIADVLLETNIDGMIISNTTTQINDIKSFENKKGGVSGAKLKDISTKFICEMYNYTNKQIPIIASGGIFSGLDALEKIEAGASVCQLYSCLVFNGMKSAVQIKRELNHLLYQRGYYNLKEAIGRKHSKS

Row | Compound | z-score [1] | z-score [2] | z-score [3] | z-score [4] | z-score [5] | z-score [6] | z-score [7] | z-score [8] | z-score [9] | z-score [10] | z-score [11] | z-score [12] | z-score [13] | composite z-score [14] | z-score [15] | z-score [16] | z-score [17] | z-score [18] | z-score [19] | composite z-score [20]
1 | COC(=O)[C@@]1(Cc2ccc(F)cc2)[C@H]2c3cc(C(=O)N(C)C)n(Cc4cc(F)cc5c4OCOC5)c3C[C@H]2CN1C(=O)c1ccccc1 | 0.217 | 0.572 | 0.607 | -1.25 | -1.9 | 1.76 | -0.737 (inactive) | -0.74 | -0.942 | -1.8 (inactive) | -0.933 | 0.434 (inactive) | -1.73 (inactive) | -0.954 (inactive) | 0.728 (inactive) | -0.341 (inactive) | -0.462 (inactive) | 0.164 (inactive) | -2.74 | 0.476
2 | C=C(C(=O)CC[C@@H](OC(C)=O)c1ccc(CO)o1)C(C)C | -0.306 | -0.317 | -0.261 | -1.39 | -0.812 | -1.5 | 0.241 (inactive) | 0.544 | -0.591 | 0.246 (inactive) | -0.192 | -0.788 (inactive) | 0.0874 (inactive) | -1.75 (inactive) | 2.05 (inactive) | -0.396 (inactive) | -0.351 (inactive) | -0.374 (inactive) | 0.0268 | 0.68
3 | Cc1ccc(S[C@]2(C(=O)NCC(F)(F)F)CC(=O)N(C3CCCCC3)[C@@H]2c2ccc(CO)cc2I)cc1 | 0.335 | 0.66 | 0.133 | -2.65 | -1.91 | -0.807 | -0.482 (inactive) | -0.445 | 0.176 | 0.741 (inactive) | 0.04 | 0.108 (inactive) | 0.384 (inactive) | 0.0443 (inactive) | 0.201 (inactive) | -0.531 (inactive) | -0.0243 (inactive) | -0.223 (inactive) | -0.128 | -0.12
4 | COC(=O)[C@H](Cc1ccccc1)N1CC(/C=C/C2CC2)=C[C@H]1[C@H](O)Cc1ccccc1 | 0.13 | -0.0604 | -0.551 | -3.38 | -3.98 | -2.09 | 0.128 (inactive) | -1.19 | -3.06 | -0.395 (inactive) | -0.57 | -2.67 (inactive) | -3.01 (inactive) | -0.258 (inactive) | 0.188 (inactive) | -0.55 (inactive) | -0.0993 (inactive) | -0.0274 (inactive) | -2.71 | -0.102
5 | C[C@@H]1NC(=O)[C@@]23C(=O)N[C@@H](Cc4ccccc4)C2[C@H](C)[C@@]2(C)O[C@H]2C3/C=C/C/C=C\CNC(=O)[C@@H]2CCCN2C1=O (stereo not given in full) | -0.143 | 0.389 | -0.0552 | 0.37 | -0.0448 | -0.175 | 1.19 (inactive) | 0.632 | -0.0219 | 0.247 (inactive) | -0.289 | -0.963 (inactive) | -0.737 (inactive) | -0.972 (inactive) | 1.28 (inactive) | -0.142 (inactive) | -0.4 (inactive) | -0.188 (inactive) | -0.0461 | -0.102
6 | COC(=O)[C@@]1(Cc2ccccc2)[C@H]2c3cc(C(=O)N(C)C)n(Cc4c(CO)[nH]cc(C)c4=O)c3C[C@H]2CN1C(=O)c1ccccc1 | -0.218 | -0.284 | 1.2 | -0.979 | -0.247 | 1.34 | -0.235 (inactive) | 0.445 | -0.491 | -0.25 (inactive) | -0.613 | 1.79 (inactive) | -0.706 (inactive) | 0.0442 (inactive) | 0.507 (inactive) | 1.24 (inactive) | -0.198 (inactive) | 0.0568 (inactive) | 0.0961 | -0.0663
